# From PubChem BioAssay AID1347426 (Functional Genomics Laboratory (NCATS/FGL), 2020)
# About 1,400 (4.5%) of roughly 31,000 sequences were called active.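 The calls were made as follows: active = median seed-adjusted z-score above 1 or below -1; inactive = the rest.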 This excerpt belongs to a sample that is enriched for actives.
# Assay: Novel Modifiers of Survival Motor Neuron (SMN) Protein: Gene Identification via Genome-wide siRNA Screen;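 also: luminescence tracks full-length SMN protein made from the SMN2 reporter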
# Conditions: HEK293T SMN2-luciferase reporter, siRNA knockdown, 72 h; actives lie on both sides
# How it was run: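 Genome-wide siRNA screen (10418 genes, 3 siRNAs each, 1 pmol per well) by reverse transfection in HEK293T cells stably carrying an SMN2-luciferase reporter; luminescence after 72 hours, normalized to negative-control siRNA, log10-transformed, MAD-scored.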
row,Sequence,median seed-adjusted z-score
1,GUAGCUCAUUUGUAAGGAATT against ZNF578,-0.808 (inactive)
2,CAUCCGUUCCAUACAUGUATT against AEBP2,-0.212 (inactive)
3,GCUCCUCAAAGGAUAUGAATT against CAB39L,0 (inactive)
4,GAUGCUACUUUAGAAUUAATT against GNPDA2,-0.422 (inactive)
5,GCAGUAGAAGUAUCCGGGATT against THSD4,0.0657 (inactive)
6,CCUGAUUUCUUGUGAUACATT against DNAJC24,-0.0166 (inactive)
7,CCUACGUUACUUUCCCUCATT against FOXD4L6,-0.137 (inactive)
8,GCAGUUGUCCAGUUACGAATT against RAD50,0.266 (inactive)
9,GGCCUUUAGUUAUAAAGGATT against TIMM8A,0.173 (inactive)
10,GAGCUAUGGUUACACGGUUTT against GABRQ,-0.54 (inactive)
11,AGCCGACAGUGGUGCACUATT against PLA2G15,0 (inactive)
12,GGACUUUGACAAGAACAGUTT against CYP1A2,0 (inactive)
13,GGAUUUCGAUUGCAUCAUUTT against LGI1,-0.19 (inactive)
14,CCGUCAAAGUGAUCAACAATT against IKZF3,0.0181 (inactive)
15,GAAAGAUGUUGGGAAUAAATT against ST6GAL2,0.054 (inactive)
16,CCCUUAAUAGAGAGAGUUATT against AADAT,0.0891 (inactive)
17,GGAUCAAUACUCCAACAAATT against ZNF281,1.19 (active)
18,CCAUCUCCCUUGUGCUGCATT against NINJ1,-0.061 (inactive)
19,GCUUCACUCAGAUUCCGAUTT against DYNC1I2,-0.167 (inactive)
20,GCGUUGACAGUGAUGCGUATT against SLC4A3,-0.7 (inactive)
21,CAAAUCGCCUAAUAAACUUTT against KRT33B,0.04 (inactive)
22,GGUCUGGAGAAGGUGCAUATT against ANGPTL4,1.37 (active)

row,Sequence,median seed-adjusted z-score
1,GGACUACGGAGUUCGAGAATT against MGC29506,0 (inactive)
2,CCAUUGUCUUCCACCGAAATT against RAN,-3.09 (active)
3,GCUGUGGAUUGUCCAACAATT against NPY5R,0.213 (inactive)
4,GCACUGCGACUGUACUCUATT against LRRC3B,0 (inactive)
5,GCAGGGAUCUUACAUCUAUTT against CENTD2,-0.305 (inactive)
6,CGGCGGAGUUUAUAGAUAATT against BCKDHA,-0.299 (inactive)
7,GCCCUAAAGGAGAAAGUCATT against MAT2A,-1.9 (active)
8,GCUUACUACACUUUUCUAATT against G6PC2,-0.0362 (inactive)
9,CUGUUUAGCUUCAUGCAAATT against ARID3C,-1.32 (active)
10,GGAAAUCUCGUGAUUUUCATT against TEAD1,1.31 (active)
11,GCAGAGAAAAUAUAACUGATT against NPHP1,-0.0667 (inactive)
12,GGUGGAAGUGGUCAACGUATT against DUSP21,-0.0724 (inactive)
13,CUAUUUCCCUGCCUUCGAATT against GSTA3,0.334 (inactive)
14,UCUCAGAUCUCUUCCCAGATT against ROBO4,-0.431 (inactive)
15,AAGGUAAAAUUGAAGAGUUTT against SERPINB9,0 (inactive)
16,GCAUCUAAUACUUAUGGAATT against MS4A4A,0.296 (inactive)
17,GGCUUUUAGAGUACGACAATT against ZFP30,0.211 (inactive)
18,GAAAACCCUUGUAAGUAUATT against ZNF354A,0.401 (inactive)
19,GGAAUUCGAGGAUUAUGCATT against HIAT1,-0.0612 (inactive)
20,GCCUUUAUGUCAUCCUCAATT against ZNF626,0.185 (inactive)
21,CCAUCAUGCUUGAUCGGGATT against SLC4A4,0.43 (inactive)
22,GCUUAUAGCUGCUACAAUUTT against MTMR1,-0.0204 (inactive)

row,Sequence,median seed-adjusted z-score
1,GGGCUUAGGUGUGAUCAUUTT against USH2A,0.0673 (inactive)
2,UGAGCAUGACUGAUUCCAATT against SFTPD,0.289 (inactive)
3,UCAACCCUCUGAUAGAAGATT against EID2,-1.04 (active)
4,GAACAUCGUUAUAAGUUGATT against CNTN3,0.732 (inactive)
5,GCAUGACCCUCGUCACAUATT against THBS1,-0.847 (inactive)
6,UGAGAUCGCUGUCAUGUUATT against PSMD10,0.265 (inactive)
7,GGCUUGAGUUCAUUCAGAATT against PKN3,0.476 (inactive)
8,GUAACACCGUUGAAGCUAATT against E2F8,0.209 (inactive)
9,GGCUUUGAGCAUAAGAUCATT against MAP3K10,0.201 (inactive)
10,GCACGCGGCUAUACAAUCATT against SLC25A34,-0.256 (inactive)
11,GCAUCUACCGGAUCCUGAUTT against DDX49,0.0816 (inactive)
12,CCAAAGCUCUCAUCGGAGATT against GNS,0 (inactive)
13,GAAAAUGUGGGAUCAAGAATT against COQ7,0.159 (inactive)
14,GGACAAGACGCAAGAAGAATT against TEF,0 (inactive)
15,GGGUGGGUUACAUAGCACATT against CLDN19,0 (inactive)
16,GAGAUUCAUCGGUUCAAUATT against WRNIP1,0.00972 (inactive)
17,UUGAUAAGGUUAAACCACATT against CSTA,-0.351 (inactive)
18,UGACUGCGGAUAUAACUGATT against LMAN2,-0.0921 (inactive)
19,GCCUCUUGCUAGGCAUAGCTT against CLDN15,0.973 (inactive)
20,GGAGUGACCGGAAACAUCATT against PRKCD,-0.236 (inactive)
21,CGUUCGCACAUUCCUUAUATT against KIF6,-0.0396 (inactive)
22,GGUUGUAGAGUUGAAAGUUTT against UBE2O,0.125 (inactive)

row,Sequence,median seed-adjusted z-score
1,CGUUUCAGUCGUUUCAAAATT against POLR2D,-3.79 (active)
2,GGCUACCUGCAUUCACUGATT against SGK1,-0.659 (inactive)
3,GGAGCUUCCCUAUAGUGAATT against HDAC3,0.579 (inactive)
4,GACUAAAGAUUCAGAUAAATT against TRIM13,0.712 (inactive)
5,CGUGCGGACAAUAAGCAAATT against MYO1C,0.566 (inactive)
6,CCGAAUGAAUGGUGAUAAATT against TUSC3,0.138 (inactive)
7,CGGACGAAGAGAUUGGGAATT against DRAP1,1.08 (active)
8,AGAGUGGAUUUGUACCAAATT against RAB39B,0.485 (inactive)
9,GAACCAACCUGUCAAGUGATT against SELL,0.554 (inactive)
10,GCCUAUCAAUUGUUCGGGATT against TTF1,1.76 (active)
11,CAGAUUGUCUGAUUCGAUUTT against TRIP11,0.333 (inactive)
12,AGAAUGUCUUGAUUGUGGATT against HPRT1,-0.0463 (inactive)
13,CUGUUGAGGUUGUUAUUGATT against GABPA,1.43 (active)
14,GCUUUGAUGUGAUUCACCUTT against PRKAG3,-1.03 (active)
15,GGAUGAUAUGGGACCAUAATT against PTPRZ1,1.73 (active)
16,CCAUCAAGCUCUACAAGGATT against TOP3B,-1.11 (active)
17,GCUUAUCGGUUGAUCAUCATT against SLC6A4,1.43 (active)
18,GUAUGGAGAUCUCUACGGATT against RYR3,0 (inactive)
19,GGAGUACCAUAGAUACAGATT against PPIG,-0.0192 (inactive)
20,CGAGAAAUUGCACAACCGATT against NACC1,1.59 (active)
21,GACUUUCAGUUCUUACGAUTT against CCNB3,0 (inactive)
22,GUGCUUCAGUAGGUAUGUATT against ASNS,-1.1 (active)

row,Sequence,median seed-adjusted z-score
1,GGAGUUAGCACUAACAUAATT against NUP98,0.168 (inactive)
2,GCAUCCUACCCGUUCCAUATT against MSX2,-0.406 (inactive)
3,GGAUAUCAACUUAUUAGAUTT against XPO1,1.12 (active)
4,GCUGCUCUGUUGAUGCUUATT against POMT1,0.327 (inactive)
5,GUGUGAUGGUUGUAAACGATT against ZMYM6,-0.355 (inactive)
6,GGGACGAGAUGGUAAAGAATT against ATP2B2,1.37 (active)
7,CGUCAUCAGACUCAAUGAATT against 12-Sep,0.286 (inactive)
8,GGCAUAUGGUUAUCGAGGATT against EML4,0.958 (inactive)
9,AAAUCGCGACGACUAAAUATT against CCBE1,0.964 (inactive)
10,UCAGCUCCAUUAAUAGAAUTT against PAX8,0 (inactive)
11,GGAACGUGGUACUUAGUUATT against HMGCS1,0.0596 (inactive)
12,GGAUCAGUUUGACAGUUUUTT against RNPEP,-0.236 (inactive)
13,AGAUAGAAGGGACACCAUUTT against NDUFB3,-0.00982 (inactive)
14,GAACAUCGCAUAAUCCUGATT against ORC1L,-0.536 (inactive)
15,CCCUGGACGCUGAUGAGUUTT against CAPS,-1.25 (active)
16,CGUCUUUCCAGAAUUCAAATT against HGS,1.16 (active)
17,GCUUUUCCAUUAUAAGGCATT against FOXE1,-0.316 (inactive)
18,GGAAGACAGAGAAUCGAAATT against SEMA5A,-0.443 (inactive)
19,AGAUUGUAGUUGUGGAUCATT against CDH15,0 (inactive)
20,CAAGAAAACUGCGAAUAAATT against STX2,0.442 (inactive)
21,GCUAGUCAAGGUUCCUAAATT against GTF2F2,-1.14 (active)
